Data: ChEMBL document CHEMBL3433997, “St. Jude Leishmania screening dataset” (2016)

Key:
Type in all cases: functional
[1] = molecular target: Solute carrier family 2, facilitated glucose transporter member 1 (Homo sapiens) (UniProt P11166); assay: ST_JUDE_LEISH: Cytotoxicity at 2uM final concentration against transgenic Leishmania Mexicana promastigotes LmGLUT1 that are glucose transport deficient and complemented with the human glucose transporter GLUT1. Activity is measured by DNA content using SYBR green in vitro
[2] = molecular target: Hexose transporter 1 (Plasmodium falciparum) (UniProt O97467); assay: ST_JUDE_LEISH: Cytotoxicity at 2uM final concentration against transgenic Leishmania Mexicana promastigotes LmPfHT that are glucose transport deficient and complemented with the Plasmodium falciparum hexose transporter. Activity is measured by DNA content using SYBR green in vitro
[3] = molecular target: Glucose transporter (Leishmania mexicana) (UniProt O61059); assay: ST_JUDE_LEISH: Cytotoxicity at 2uM final concentration against transgenic Leishmania Mexicana promastigotes LmGT2 that are glucose transport deficient and complemented with the L. Mexicana glucose transporter 2. Activity is measured by DNA content using SYBR green in vitro

Solute carrier family 2, facilitated glucose transporter member 1 (Homo sapiens), sequence (P11166 whole entry): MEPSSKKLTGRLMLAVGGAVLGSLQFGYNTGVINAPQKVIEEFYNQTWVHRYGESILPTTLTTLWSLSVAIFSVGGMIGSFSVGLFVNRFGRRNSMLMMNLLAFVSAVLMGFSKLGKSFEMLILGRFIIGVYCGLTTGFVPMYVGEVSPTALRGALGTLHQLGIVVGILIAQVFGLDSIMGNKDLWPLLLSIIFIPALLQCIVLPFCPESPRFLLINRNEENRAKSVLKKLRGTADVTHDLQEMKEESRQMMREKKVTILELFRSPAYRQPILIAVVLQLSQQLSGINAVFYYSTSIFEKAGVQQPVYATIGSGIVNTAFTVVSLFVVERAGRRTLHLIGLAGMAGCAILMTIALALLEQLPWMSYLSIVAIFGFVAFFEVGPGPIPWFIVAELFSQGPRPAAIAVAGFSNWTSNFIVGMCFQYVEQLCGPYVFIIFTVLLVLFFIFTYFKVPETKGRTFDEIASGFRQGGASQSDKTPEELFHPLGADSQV

SMILES | inhibition [1] [%] | inhibition [2] [%] | inhibition [3] [%]
COc1ccc(-n2ccnc2SCC(=O)Nc2cccc(C(F)(F)F)c2)c(OC)c1 | 0.63 | 0.74 | -0.9
CCNc1cc(C(=O)N[C@@H](Cc2ccccc2)[C@H](O)CNC(C)(C)CCCC(C)C)cc(N2CCCCS2(=O)=O)c1 | -0.28 | 0.88 | -0.83
CCc1cn2c3c(cc(C(=O)N[C@@H](Cc4ccccc4)[C@H](O)CNCc4ccccc4)cc13)N(C)S(=O)(=O)CC2 | -0.83 | -0.74 | 0.13
CC(O)CNc1nc2ccccc2n1CC(=O)Nc1cccc(C(=O)Nc2cccc(C(F)(F)F)c2)c1 (configuration not stated) | 1.41 | 1.81 | 4.48
CCOc1ccc(C(=O)Nc2cc(Br)c3c(c2)CNCC3)cc1C#N | 6.36 | 5.03 | 5.78
COc1cc2ncnc(Nc3ccc(OCc4ccccc4)c(I)c3)c2cc1OC | 1.41 | 0.71 | 1.33
COc1ccc(C2CC(=O)C3=C(C2)NC(C)=C(C(=O)OC2CCCC2)C3c2ccc(O)cc2)cc1OC (configuration not stated) | -0.48 | 0.53 | 0.39
Cc1ccccc1C1CCN(C2CCC(NC(=O)c3ccc(-c4ccccc4F)o3)CC2)CC1 (configuration not stated) | 3.69 | 2.49 | 1.85
CC(=O)Nc1nc(C(=O)Nc2ccc(-c3cccc(-c4nc5cccc(C)c5[nH]4)c3)cc2)cs1 | 8.57 | 9.26 | 5.38
CCOC(=O)CNC(=O)N1CCN(C(=O)NCC(=O)OCC)CC1 | 0.06 | 0.22 | 1.45
O=C(C=Cc1ccc(Cl)c(Cl)c1)NCCCCCN1CCC(CCCNS(=O)(=O)c2ccc(Br)cc2)CC1 | 3.69 | -0.68 | 4.73
Cc1cccc2nc(-c3ccc(-c4cccc(CN5CCCC(O)C5)c4)s3)[nH]c12 (configuration not stated) | 3.6 | 4.83 | 2.93
CC(C)CNC(=O)c1cncc(-c2ccc(CN(C)C3CCN(C)CC3)cc2)c1 | 4.89 | 5.48 | 1.87
O=C(Nc1ccc(Oc2ccccc2)cc1)N(CCN1CCCC1)Cc1ccc(-c2ccc(CN3CCNCC3)cc2)cc1 | 0.02 | 1.54 | 0.38
